Laboratory results from PubChem BioAssay (NCI).
Where “and” joins values, the source holds several entries; their conditions need not be identical. Equal values may be shown once. Compounds without any hit were thinned out: in the full panel of roughly 83,000, 20% have a hit.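 Note: values are percent growth. 100 is the growth of untreated cells, values between 100 and 0 indicate rising inhibition; between -100 and 0 indicates cell death.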 A number with no mark means an inactive call. Calls of active or inactive are those of the source. How the source made its calls: active means growth percent below 10; inactive means the rest.

The compounds below were run on HL-60(TB) leukemia (assay: NCI-60 one-dose screen, 48 h (100 = growth as untreated, 0 = no growth, -100 = all killed)). Settings: 10 µM unless noted.

| SMILES | growth |
| --- | --- |
| O=C(c1ccncc1)c1c(Cc2ccccc2)ccc2ccccc12 | 88.1% |
| COc1ccc(/C=C/C(=O)Nc2ncnc3nc[nH]c23)cc1 | 78.8% |
| COc1cc(/C=C/c2ccccc2)cc(OC)c1 | 96.2% |
| O=C1/C(=C/c2cccs2)SC(=S)N1CCCN1CCOCC1 | 90.4% |
| COc1ccc(C2C3=C(COC3=O)N(CCO)c3cc(OC)c(OC)cc32)cc1 (centres undefined) | 89% |
| COc1ccc2c(c1)C(=O)c1c-2c(OCCN(C)C)nc2cc(OC)c(OC)cc12 | 89.9% |
| COc1ccc(-c2nnc(SCC(=O)Nc3ccc(C(=O)/C=C/c4ccccc4)cc3)o2)cc1OC | 90% |
| Fc1ccc2c(c1)c(-c1nc(-c3c[nH]c4ncccc34)cs1)cn2CCCN1CCCCC1 | 24.2% |
| COc1ccc(-c2oncc2-c2cc(OC)c3c(c2)OCO3)cc1 | -6.72% (active) |
| C=C1C(=O)O[C@H]2[C@H]1CC/C(COC(=O)NCc1cc[nH]c1)=C\CC[C@@]1(C)O[C@@H]21 | -6.94% (active) |
| N/C(=N\N=C\c1cc2ccccc2s1)N/N=C/c1cc2ccccc2s1 | 94.4% |
| COc1ccc(-c2nc3sc(-c4ccc(OC)cc4)c(-c4ccc(OC)cc4)n3c2/C=C/c2ccc(C(C)C)cc2)cc1 | 97% |
| CCC(=O)OCc1ccc(OC)cc1 | 97% |
| COc1ccc2c(c1)[n+]([O-])c(C(=O)/C=C/C=C(\Cl)c1cc(OC)c(OC)c(OC)c1)c(C)[n+]2[O-] | 107% |
| O=C(O)C1C2CCC1C(O)C2 (centres undefined) | 94.6% and 96% |
| NC(Cc1ccccc1)C(=O)NC(Cc1ccccc1)C(=O)O (centres undefined) | 105% and 102% |
| COc1ccc(-c2ncnc3c2ncn3C/C=C/CCl)cc1 | 65% and 79.4% |
| CC[C@@H]1NC(=O)[C@@H]2CCCCN2C(=O)[C@@H]2CCCN2C(=O)[C@@H](NC(=O)[C@H](Cc2cc(F)cc(F)c2)NC(=O)Nc2ccc(C3CC3)cc2F)[C@H](C)OC(=O)[C@@H]2C[C@@H](C)CN2C1=O | 5.69% (active) |
| O=CN1CCCCC1 | 97% |
| Nc1c(C(=O)Nc2ccccc2Cl)sc2nc3c(cc12)C(O)CCC3 (centres undefined) | 0.926% (active) |

| SMILES | growth |
| --- | --- |
| Cn1cc(-c2nonc2-c2c[nH]c3ccc(Br)cc23)c2cc(Br)ccc21 | 54% |
| CCc1cc2c(c3ccc(C(=O)CBr)cc13)CCCC2 | 97.7% |
| O=c1sc2ncnc3ncn1c32 | 85.1% |
| O=C(Nc1cccc(C2=NCCN2)c1)c1ccc(OCCCOc2ccc(C(=O)Nc3cccc(C4=NCCN4)c3)cc2)cc1 | -27.3% (active) |
| c1nc(SC2=NCCN2)c2[nH]cnc2n1 | 22.6% |
| COc1cc(C(=O)n2nc(N3CCN(C)CC3)c3cc(N)ccc32)cc(OC)c1OC | 1.68% (active) |
| COc1ccc2c(c1)C(=O)/C(=C/c1ccccn1)CC2 | 75.5% |
| CN1CCN(Cc2ccc(NC(=O)c3nc4ccc5[nH]ncc5c4c4c3CCC4)cc2C(F)(F)F)CC1 | -59.1% (active) |
| COc1ccc(/C=C2\COc3ccc(O)c(O)c3C2=O)cc1 | -5.92% (active) |
| COc1cc(-c2nnc(-c3nc(-c4cc(OC)c(OC)c(OC)c4)n4ccccc34)o2)ccc1N | 64.8% |
| ClCCn1cnc2c(SCc3ccccc3Cl)ncnc21 | 8.38% (active) |
| Cn1nccc1Nc1nccc(-c2ccn([C@H](CO)c3ccc(Cl)c(F)c3)c(=O)c2)n1 | 57.1% |
| CS(=O)(=O)c1ccc(-c2cnn3ccc(-c4cccc(S(=O)(=O)C5CC5)c4)nc23)cc1 | 24.3% |
| CCCCCCCCCCCCCCCCCCOc1ccccc1CC(=O)NCC[N+]1(C)CCCC1 | 39.7% |
| CC(C)(C)c1cc(NC(=O)Nc2ccc(-c3cn4c(n3)sc3cc(OCCN5CCOCC5)ccc34)cc2)no1 | 18.7% and 41% |
| O=S(=O)(Nc1cc(Br)c(O)c2ccccc12)c1ccc(F)cc1 | -26.9% (active) |
| NCCN1CCN(c2nccc(-c3ccc4ccccc4c3)n2)CC1 | 34.3% |
| CCN(C)CCCOc1ccc(/C(=C(\C)Cc2cccc(OC)c2)c2ccc(OC(C)=O)cc2)cc1 | 100% |
| CCOC(=O)c1cc(C(=O)c2cc(OC)c(OC)c(OC)c2)n2ncc3ccccc3c12 | 28.7% |
